# Data reported in PubChem BioAssay AID602392 (National Center for Advancing Translational Sciences (NCATS), 2012).
# Several values for one entry are separate records, joined by “and”; a condition that tells them apart may be missing. Equal values may be shown once. Activity calls are given as the source filed them. Calls come from the whole dose curve.
# Biological target: 4'-phosphopantetheinyl transferase Sfp (Bacillus subtilis (strain 168)) (UniProt P39135)
# Experiment: qHTS Assay for Inhibitors of Bacillus subtilis Sfp phosphopantetheinyl transferase (PPTase): Label Free Assay for SAR
# Conditions: purified Sfp with carrier protein, gel densitometry, 30 min
# Excerpt: The covalent attachment of a phosphopantetheinyl (4'-PP) arm to a variety of synthases and other proteins is a key posttranslational protein modification. The 4'-PP is installed on the proteins post-translationally from coenzyme A (CoA) on a conserved serine residue by action of phosphopantetheinyl transferase (PPTase) enzymes. Phosphopantetheinylation is essential for synthase activity, and removal of the PPTase gene precludes natural product synthesis in microorganisms, or in the case of fatty acid biosynthesis, renders the organism unviable. PPTase enzymes belong to a distinct structural superfamily. Within bacteria, these enzymes are grouped into two classes based upon primary structure, the AcpS-Type and Sfp-Type PPTases.
# Sfp-type PPTases, corresponding to an activator of surfactin production in Bacillus subtilis, are responsible for modifying type I polyketide and nonribosomal peptide synthases of prokaryotes. Sfp-type PPTases are responsible for the activation of a variety of pathogen-associated virulence factors. Among these compounds are toxins such as mycolactone from Mycobacterium ulcerans, siderophores such as vibriobactin from Vibrio cholerae or mycobactin from Mycobacterium tuberculosis, as well as the mycolic acids which form the waxy cell wall of Mycobacteria. The biosyntheses of these natural products are considered attractive targets for drug design.
# In search of small molecule Sfp-PPTase inhibitors, a fluorescence quenching assay was developed for detection of Bacillus subtilis Sfp-PPTase enzymatic activity in a miniaturized high-throughput format. The consensus ybbr acceptor peptide […] was N-terminally labeled with Black Hole Quencher-2 (BHQ-2) and used in combination with rhodamine-labeled coenzyme A as a co-substrate.
# This project seeks to identify inhibitors of Sfp phosphopantetheinyl transferase. The primary and secondary screens both utilized a rhodamine-modified CoA substrate. This experiment sought to confirm compound activity in a biochemical assay using the natural nucleotide substrate in conjunction with a whole-protein acceptor. We employed polyacrylamide gel electrophoresis in the presence of modest urea concentrations to achieve a conformationally sensitive separation of the apo- and holo- states of the acyl carrier protein (ACP) from E. coli [Rock, 1981, Cronan 1982]. Under conditions of limiting Sfp concentrations, quantitative determinations of enzyme activity can be made from images of the gels after treatment with an appropriately sensitive protein stain.
# NIH Chemical Genomics Center [NCGC]
# NIH Molecular Libraries Probe Centers Network [MLPCN]
# Assay Submitter (PI): Michale Burkart, University of California, San Diego
# Preparation of apo-ACP substrate.
# A derivative of the AcpP locus from E. coli K12 containing a C-terminal fusion to a hexahistidine tag is expressed and purified from E.coli BL21(DE3) following standard procedures, (27) providing a mixture of the apo- and holo- forms of ACP in a ratio 3:2; as judged by UREA-PAGE. The resulting mixture (10 mg/ml) is reduced overnight in PBS buffer containing 10 mM DTT, and excess reducing agent removed by passage over a PD6 desalting column (Bio-Rad Laboratories, Hercules, CA). The sample is immediately pooled with an equal volume of activated thiol sepharose 4B (cat #17-0640-01, GE Healthcare, Piscataway, NJ) prepared according to the manufacturers recommendations; and the slurry agitated gently overnight at 4 deg C. The slurry was decanted into a disposable chromatography column and washed with 3 volumes of PBS. The filtrate and washes were pooled, concentrated, and the process iterated once to provide a solution of ACP that was >98% apo-form as judged by conformationally sensitive UREA-PAGE.
# Label-free gel assay for phosphopantetheinylation.
# Test compound (0.5 ul) dissolved in DMSO was added to 1.33 X enzyme solution (15 ul) containing 66 nM Sfp, 66 mM HEPES*Na pH 7.6, 13.3 mM MgCl2, 0.0133% NP40, and 1.33 mg/ml BSA. […]
Structure (SMILES),outcome,Potency
CCOC(=O)c1cc(-c2ccccc2)sc1NC(=O)c1ccc(OC)cc1,inactive,
CC(C)(C)Cc1nnc(NC(=O)CSc2ccccc2)s1,inactive,
Cc1ccnc(NC(=S)N2CCN(c3cccc(C(F)(F)F)c3)CC2)c1,,83.3 µM (active) and 3.09 µM (active)
CCOC(=O)c1c(-c2ccc(C)o2)csc1NC(=O)CSc1nnnn1-c1ccccc1,,27.8 µM (active)
CCc1c(C)sc(NC(=O)C2CCCCC2C(=O)O)c1C(N)=O (configuration not stated),inactive,
S=C(Nc1ccccn1)c1ccccn1,inactive,
O=C(Nc1nnc(COc2ccc(Cl)cc2)s1)c1cccs1,,250 µM (active)
Cc1ccnc(NC(=S)N2CCN(c3ccc(Br)cc3)CC2)c1,,83.3 µM (active)
C(=C1\Nn2c(COc3ccccc3)nnc2S1)/c1ccccc1,,27.8 µM (active)
CN(C)c1ccc(C(=S)N2CCN(Cc3ccccc3)CC2)cc1,,27.8 µM (active)
COc1ccc(N2CCN(C(=S)Nc3cc(C)ccn3)CC2)cc1,,83.3 µM (active)
O=C(Nc1nnc(COc2ccc(Cl)cc2)s1)c1ccco1,,9.26 µM (active)
